# Bioassay records (PubChem BioAssay)
# The list is not random: actives were taken first. Their share in the collection is about 1.1%.
# LRH-1 inv ag = inverse agonists of human LRH-1 (NR5A2). O00482. HEK293T StAR-luciferase reporter, LRH-1 transfected, 24 h. inhibition, % at 3.6 µM. 360,000 tested, 0.13% active. AID 602396;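 active = inhibition above the mean inhibition of all tested compounds plus 3 SD, cut at about 73% in these data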;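 also: 0% = DMSO wells and 100% = reporter-only cells lacking LRH-1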
# COUP-TFII inh = blocks human COUP-TFII nuclear receptor | HEK293T NGFI-A luciferase reporter, luminescence | 370,000 tested, 0.7% active | P24468 | inhibition, % at 8.6 µM | AID 686940;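 active = inhibition above a per-plate cutoff, mean inhibition of test wells between control levels plus 3 SD, cut at about 38% in these data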;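 also: cells cotransfected with COUP-TFII expression vector driving the NGFI-A reporter; 0% = median of COUP-TF2 test wells and 100% = reporter-only cells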
# NCOA3 inh = inhibits human SRC3 coactivator; Q9Y6Q9; HEK293 GAL4-SRC3 luciferase reporter, luminescence; inhibition, % at 3.6 µM; 360,000 tested, 0.17% active;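 active = inhibition above a per-campaign cutoff, the mean of all compounds plus 3 SD, cut at about 60% in these data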;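 also: 0% = DMSO-treated cells and 100% = gossypol-treated cells at 36 µM; higher means less SRC3-driven luciferase light from the GAL4 reporter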
# Target sequence (Q9Y6Q9 whole entry, looked up, the tested form may be a part): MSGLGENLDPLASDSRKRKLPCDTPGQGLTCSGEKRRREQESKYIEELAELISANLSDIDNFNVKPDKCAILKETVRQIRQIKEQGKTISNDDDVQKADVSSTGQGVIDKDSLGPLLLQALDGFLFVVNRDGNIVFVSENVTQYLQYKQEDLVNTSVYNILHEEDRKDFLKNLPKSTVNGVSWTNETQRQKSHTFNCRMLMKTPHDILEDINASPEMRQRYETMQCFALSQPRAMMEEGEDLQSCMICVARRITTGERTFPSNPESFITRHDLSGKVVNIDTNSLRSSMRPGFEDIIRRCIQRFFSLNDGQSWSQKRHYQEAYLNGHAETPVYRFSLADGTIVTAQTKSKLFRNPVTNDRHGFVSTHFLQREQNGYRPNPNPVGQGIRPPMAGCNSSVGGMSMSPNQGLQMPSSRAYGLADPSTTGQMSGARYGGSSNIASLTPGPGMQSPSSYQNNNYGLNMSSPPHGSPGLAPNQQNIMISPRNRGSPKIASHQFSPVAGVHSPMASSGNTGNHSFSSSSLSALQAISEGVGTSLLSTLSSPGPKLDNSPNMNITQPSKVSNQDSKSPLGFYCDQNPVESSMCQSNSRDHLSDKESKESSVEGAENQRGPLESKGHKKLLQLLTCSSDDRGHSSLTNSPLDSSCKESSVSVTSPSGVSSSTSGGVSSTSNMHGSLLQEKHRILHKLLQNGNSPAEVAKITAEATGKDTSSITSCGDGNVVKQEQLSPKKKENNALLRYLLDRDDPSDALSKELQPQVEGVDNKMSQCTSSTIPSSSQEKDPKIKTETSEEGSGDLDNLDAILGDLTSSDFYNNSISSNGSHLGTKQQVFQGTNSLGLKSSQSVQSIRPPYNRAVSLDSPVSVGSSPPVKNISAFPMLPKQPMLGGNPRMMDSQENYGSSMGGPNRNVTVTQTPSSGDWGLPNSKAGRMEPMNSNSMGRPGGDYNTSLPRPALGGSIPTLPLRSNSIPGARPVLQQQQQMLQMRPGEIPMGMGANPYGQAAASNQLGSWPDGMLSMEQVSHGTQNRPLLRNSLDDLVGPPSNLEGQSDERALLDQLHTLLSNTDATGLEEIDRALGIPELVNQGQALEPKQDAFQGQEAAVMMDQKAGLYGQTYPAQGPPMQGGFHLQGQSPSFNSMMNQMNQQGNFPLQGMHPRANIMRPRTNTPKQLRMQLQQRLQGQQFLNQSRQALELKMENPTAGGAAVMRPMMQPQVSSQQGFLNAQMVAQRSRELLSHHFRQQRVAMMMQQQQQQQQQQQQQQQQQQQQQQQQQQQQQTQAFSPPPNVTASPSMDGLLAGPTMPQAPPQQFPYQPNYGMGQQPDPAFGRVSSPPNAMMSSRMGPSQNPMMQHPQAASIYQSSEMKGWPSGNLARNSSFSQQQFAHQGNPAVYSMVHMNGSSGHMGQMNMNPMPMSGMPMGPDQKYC
# SRC2 inh = human SRC2 (NCOA2) inhibition | Q15596 | HEK293 GAL4-SRC2 luciferase reporter, luminescence | inhibition, % at 9 µM | 370,000 tested, 0.17% active | AID 651957;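 active = inhibition above the mean inhibition of all tested compounds plus 3 SD, set per campaign, cut at about 52% in these data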;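 also: 0% = DMSO treated cells and 100% = cells given Gossypol at 36 µM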
# NCOA1 inh = inhibits human SRC1 coactivator; inhibition, % at 3.6 µM; HEK293 GAL4-SRC1 luciferase reporter, luminescence; Q15788; 360,000 tested, 0.12% active;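 active = inhibition above the campaign mean plus 3 SD, with each screening campaign given its own cutoff, cut at about 60% in these data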;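 also: 0% = DMSO treated cells and 100% = gossypol at 36 µM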
# GalR3 antagonist = blocks the human galanin receptor 3 | O60755 | HEK293 GalR3-CNG cAMP membrane potential fluorescence; galR3 body fused to GalR1 C-terminus | inhibition, % at 3 µM | 360,000 tested, 0.44% active;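 active = inhibition above the screen-wide average plus 3 SD, cut at about 13% in these data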;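 also: forskolin and galanin both at EC90 stimulate the cells; cAMP rise reported by CNG channel membrane potential dye signal; 0% = forskolin plus galanin with DMSO and 100% = forskolin alone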
# Gal4-VP16 ctr = VP16 inhibition counter-screen for COUP-TFII. shares compounds with COUP-TFII inh. HEK293 Gal4-VP16 luciferase reporter, luminescence. inhibition, % at 8.5 µM. 2,500 tested, 25% active. AID 687007; in the data active = inhibition above about 13%
# NR2F2 inh conf = COUP-TFII (NR2F2) inhibition, confirmation assay; HEK293 NGFI-A luciferase reporter, luminescence; 2,500 tested, 45% active; shares compounds with COUP-TFII inh; inhibition, % at 8.5 µM;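 active = mean inhibition over three repeats above a set limit taken from the earlier primary screen, cut at about 38% in these data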;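 also: 100% = cells given the luciferase reporter alone without the COUP-TF2 vector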
# * hit, by the source's call; . = no result shown.
SMILES,LRH-1 inv ag,COUP-TFII inh,NCOA3 inh,SRC2 inh,NCOA1 inh,GalR3 antagonist,Gal4-VP16 ctr,NR2F2 inh conf
CC[n+]1ccccc1/C=C/c1ccc(N(C)C)cc1,40,66*,41,19,39,-4,1,50*
CC(=O)Nc1ccc(SCC(=O)c2cc(C)n(Cc3cccs3)c2C)cc1,53,67*,39,31,44,2,12,73*
CCOc1ccc(CCNC(=O)c2cc3sccc3n2CC)cc1OC,.,57*,.,12,.,.,-10,20
Cn1c(=O)c2[nH]c(SCC(=O)N3CCN(c4cccc(C(F)(F)F)c4)CC3)nc2n(C)c1=O,.,7,.,-10,.,.,.,.
COC(=O)[C@]12C[C@H](CC(=O)NCc3ccccc3)C(=O)N(Cc3cccc4ccccc34)C1=C[C@H](C1CCCC1)O[C@@H]2C,.,9,.,10,.,.,.,.
Cc1cccc(OCc2n(CC(=O)OC3CC(C)CCC3C(C)C)c3ccccc3[n+]2C)c1 (configuration not stated),14,.,26,.,7,.,.,.
Clc1ccc(CN2CCN(N=Cc3ccncc3)CC2)cc1,.,50*,.,33,.,.,13,35
O=C(Nc1ccc(N2CCN(c3ncccc3C(F)(F)F)CC2)nc1)c1cccs1,17,52*,35,4,24,-6,5,40*
CC(C)N(Cc1nccn1C)C(=O)c1cc(COc2ccc3ncccc3c2)on1,21,40*,7,-5,9,-10,-3,6
COc1ccc(NC(=O)c2cc(CC(C)C)nc3ccccc23)cc1,-33,42*,0,-29,22,-1,-6,22
Cc1cccc(OCCC(=O)Nc2ccc(C)c(S(=O)(=O)N3CCCCC3)c2)c1,1,38*,24,-34,10,-6,-7,8
CCOC(=O)[C@@]12CCCC=C1N(CCc1ccc(Cl)cc1)C(=O)[C@H]2CC(=O)NCC1CCCCC1,.,-5,.,8,.,.,.,.
O=c1c2cc3cc(Cl)ccc3nc2ncn1CCc1c[nH]c2ccccc12,.,-8,.,-8,.,.,.,.
Cc1ccc2nc(SCC(=O)Nc3ccc(F)cc3)nc(=O)n2c1,-7,-9,-29,-5,1,1,.,.
O=C(c1cc(-c2ccccc2)on1)N1CCC(Oc2cccnc2)CC1,.,-1,.,-7,.,.,.,.
CCCNC(=O)c1cn(CC)c2cc(N3CCN(C(=O)c4ccco4)CC3)c(F)cc2c1=O,8,17,4,-14,-17,1,.,.
CN(Cc1ccccc1)C(=O)c1ccc(NC(=O)Cc2cccc(NC(=O)C3CCCN(C(=O)CCc4ccccc4)C3)c2)cc1 (configuration not stated),7,44*,3,10,8,-5,2,23
O=C(Nc1ccc(N2CCN(c3ccc(C(F)(F)F)cn3)CC2)nc1)c1cccs1,-11,8,2,21,9,-3,.,.
COc1ccc(-n2c(C)c([N+](=O)[O-])c3ccc(O)c(CN(C)C)c32)cc1,28,41*,61,54*,69*,-6,29*,33
CC(C)N1CCCCC(NC(=O)c2ccc(F)cc2)C1=O (configuration not stated),.,-14,.,-8,.,.,.,.
CC(=O)CC1c2ccccc2C=C(c2ccsc2)N1c1ccc(-c2cccs2)cc1 (configuration not stated),16,46*,.,6,.,-6,-15,-4
Nn1c(SCC(=O)Nc2nccs2)nnc1-c1cc(-c2ccc(Cl)cc2)n[nH]1,.,1,.,-33,.,.,.,.
COc1ccc(-c2csc(NC(=O)C3CCN(C(=O)c4ccc(F)cc4)CC3)n2)cc1OC,12,55*,2,15,-6,-3,8,21
N/C(=N\OC(=O)c1ccccc1)c1ccccn1,-88,-9,-67,-17,-99,-1,.,.
COc1cc(N(C)C)ccc1C=c1c2ccccc2n2c1cc(-c1ccccc1)[n+]2C,69,67*,63*,-54,23,-7,9,73*
SMILES,LRH-1 inv ag,COUP-TFII inh,NCOA3 inh,SRC2 inh,NCOA1 inh,GalR3 antagonist,Gal4-VP16 ctr,NR2F2 inh conf
COC(=O)C1CN(Cc2ccc(C)cc2)CCS(=O)(=O)N1Cc1cn(Cc2ccccc2)nn1 (configuration not stated),.,-14,.,11,.,.,.,.
O=C(Nc1ccc2c(c1)OCCO2)C(c1cc2ccccc2o1)N1CCN(c2ccc(F)cc2)CC1 (configuration not stated),35,39*,31,39,28,-7,-29,1
O=C(Nc1ccccc1)C1CCCN(S(=O)(=O)c2ccc(-n3cnnn3)cc2)C1 (configuration not stated),-9,9,3,-17,-36,5,.,.
Cc1ccc(-n2nc3c(=O)n(C(C)C(=O)NCCCc4ccccc4)nc(C)c3c2C)cc1 (configuration not stated),3,55*,27,24,12,-9,-2,45*
CCOC(=O)CC[C@@H]1CC[C@]2(CCCN(C(=O)c3ccccc3)C2)O1,.,10,.,-9,.,.,.,.
O=C(OC12CCCN(C1)/C(=C/c1ccc(Cl)cc1)C2)c1ccc(F)cc1 (configuration not stated),.,-4,.,19,.,.,.,.
CN(C)c1ccc(-c2nc3ncc(Cl)cc3[nH]2)cc1,.,35,.,31,.,.,.,.
CC1CCC(C(C)C)C(OC(=O)Cn2c(-c3ccccc3)[n+](C)c3ccccc32)C1 (configuration not stated),75*,57*,79*,39,58,1,14*,38*
C=CCNC(=S)N/N=C/c1ccc(C(F)(F)F)cc1,12,43*,10,11,17,-4,-3,28
CCCOc1ccc(C(=O)Nc2ccc(CN3CCOCC3)cc2)cc1,-22,0,-13,11,-6,-6,.,.
COC(=O)Cn1nc(-c2ccccc2)c2cccc(C(F)(F)F)c21,.,-10,.,.,.,.,.,.
O=C(NCc1cccnc1)c1ccc(-c2ccc(F)c(F)c2)c2ccoc12,20,68*,-7,28,11,-7,3,49*
CN(CCCC(=O)Nc1ccncc1)S(=O)(=O)c1ccc(Cl)cc1,1,52*,9,8,13,-7,4,30
Cc1cccc(OCC(=O)Nc2ccc3c(c2)nc(CCN2CCN(c4ccccn4)CC2)n3C)c1,17,52*,9,30,5,-6,2,36
COC(=O)c1cc(-c2cccc3c2sc2ccccc23)c(=O)n2c1CCC2,.,-8,.,17,.,.,.,.
